We go through ten molecules from PubChem BioAssay.

Several values for one entry are separate records, joined by “and”; a condition that tells them apart may be missing. Equal values may be shown once. Activity calls are given as the source filed them. Cut-off read from the data, not from the text of the source, unless noted: active = parasite load remaining mostly below about 12% (no sharp cut-off); inactive = mostly above about 10%.

Assay [1] can be described thus: P. berghei load reduction in hepatocytes – cell-based, HepG2, luciferase luminescence, HepG2 viability, primary screen (AID 624349).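 Note: 100% = mean of DMSO negative control wells on the same plate.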 Conditions: P. berghei liver stage in HepG2, luciferase luminescence, concentration not given here; parasite load remaining: stronger effect = lower value; viability: measured here: HepG2 viability without parasites.
Assay [2] can be described thus: EMT-state selective cytotoxicity in co-culture – imaging, PC-3E GFP, TEM4-18 mCherry, primary screen (AID 1345086;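 active = compounds killing one labelled cell type while sparing the other, by normalised counts and ratio limits, not self-fluorescent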;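 for all read-outs here: cells exposed to compound for 72 h before imaging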;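 for red/green cell ratio (normalised): normalised mesenchymal count divided by normalised epithelial count so high means epithelial killing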). Conditions: PC-3E GFP / TEM4-18 mCherry co-culture, imaging cell counts, at 1 µM; for red/green cell ratio (normalised): actives lie on both sides, counts scaled to control wells, 1 = unselective.
Assay [3] can be described thus: viability loss with induced miR-34 in A549 – imaging, A549 dox-inducible miR-34, nuclei and caspase counts, primary screen (AID 1347080;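 active = compounds whose cell count with miR-34 switched on is under 0.7 times the count with it off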). The note with it: A549 miR-34 inducible, Hoechst nuclei count, 48 h.
Assay [4] is described as follows: compounds altering viability of human ES cells (AID 493140; call rule not given here;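 note: cells exposed to compounds for four days before counting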). Conditions: human embryonic stem cell survival screen; stronger effect = higher value.
The mark [5] stands for this setting: measured here: epithelial PC-3E GFP cell survival.
The mark [6] stands for this setting: measured here: mesenchymal TEM4-18 mCherry cell survival.
[7] abbreviates: stronger effect = lower value, cell number ratio, induced over uninduced.
The mark [8] stands for this setting: measured here: relative caspase fold change +Dox/-Dox.
Setting [9] is: measured here: total cells with miR-34 induction, stronger effect = lower value.
Where [10] appears, read: measured here: total cells without miR-34 induction.

In general, viability refers to a read-out of living cells in per cent, often relative to untreated cells. As for `O=C(O)c1cc(O)c2c(c1)[C@@H]([C@H]1c3cc(C(=O)O)cc(O)c3C(=O)c3c(O[C@H]4O[C@H](CO)[C@@H](O)[C@H](O)[C@H]4O)cccc31)c1cccc(O[C@H]3O[C@H](CO)[C@@H](O)[C@H](O)[C@H]3O)c1C2=O`, the parasite load remaining in assay [1] is 132% (inactive) and 77.3% (inactive). In assay [1], the viability is 80.8% and 104%. In assay [2], the red/green cell ratio (normalised) was 0.69 (inactive). Moreover, the values for the normalised cell number in assay [2] (setting [5]) and in assay [2] (setting [6]) were 1.22 and 0.84, respectively. The fold change is 0.789 (inactive) in assay [3] (setting [7]) and 9.83 in assay [3] (setting [8]). For the same molecule, the cell count in assay [3] (setting [9]) worked out at 10200; in assay [3] (setting [10]) it was 12900.
For `CCCCCC(O)C1C(=O)OC(C)C(O)/C=C/C=C/C=C/C=C/C=C(\C)C(O)CC(O)CC(O)CC(O)CC(O)CC(O)CC1O` (centres undefined), the parasite load remaining in assay [1] is 18% (inactive). For the same molecule, the viability in assay [1] was 94.9%. In assay [2], the red/green cell ratio (normalised) is 1.13 (inactive). In addition, the normalised cell number in assay [2] (setting [5]) worked out at 0.84; in assay [2] (setting [6]) it was 0.95. Besides, the values for the fold change in assay [3] (setting [7]) and in assay [3] (setting [8]) were 0.935 (inactive) and 2.39, respectively. The cell count in assay [3] (setting [9]) stood at 11500; in assay [3] (setting [10]), 12300.
With `CCc1cc(Cl)c(OC)c(C(=O)NCC2CCCN2CC)c1O` (centres undefined), the survival in assay [4] was 1.5 (inactive). Further, the red/green cell ratio (normalised) in assay [2] was 0.67 (inactive). Moreover, the normalised cell number in assay [2] (setting [5]) is 1.29; in assay [2] (setting [6]) it was 0.86. Besides, the fold change in assay [3] (setting [7]) was 0.847 (inactive); in assay [3] (setting [8]), 0.822. Moreover, the cell count in assay [3] (setting [9]) was found to be 7250; in assay [3] (setting [10]) it was 8550.
With `CC(C)C1CCC(C(=O)N[C@@H](Cc2ccccc2)C(=O)O)CC1` (some centres undefined), the parasite load remaining in assay [1] was 74.2% (inactive) and 53.3% (inactive). In addition, the viability in assay [1] was 105% and 113%. Besides, in assay [2], the red/green cell ratio (normalised) is 0.92 (inactive). Besides, the values for the normalised cell number in assay [2] (setting [5]) and in assay [2] (setting [6]) were 1.14 and 1.05, respectively. Besides, the fold change in assay [3] (setting [7]) is 0.867 (inactive); in assay [3] (setting [8]), 4.55. For the same molecule, the cell count worked out at 11100 in assay [3] (setting [9]) and 12800 in assay [3] (setting [10]).
Consider `OC[C@@H](O)C(O[C@@H]1O[C@H](CO)[C@H](O)[C@H](O)[C@H]1O)[C@H](O)[C@@H](O)CO` (some centres undefined), for which the parasite load remaining in assay [1] was 63.4% (inactive). Also, in assay [1], the viability was found to be 99.9%. Moreover, the red/green cell ratio (normalised) in assay [2] was 1.21 (inactive). Besides, the normalised cell number was found to be 0.87 in assay [2] (setting [5]) and 1.06 in assay [2] (setting [6]). Further, the fold change in assay [3] (setting [7]) is 0.87 (inactive); in assay [3] (setting [8]) it was 4.32. The cell count in assay [3] (setting [9]) is 11300; in assay [3] (setting [10]), 13000.
On to `CCCC[C@@H](CC)COC(=O)c1ccccc1O`, for which the parasite load remaining in assay [1] was 49.2% (inactive). In addition, the viability in assay [1] worked out at 118%. In addition, the red/green cell ratio (normalised) in assay [2] was 0.88 (inactive). The normalised cell number in assay [2] (setting [5]) was 1.19; in assay [2] (setting [6]), 1.04. Besides, the fold change in assay [3] (setting [7]) is 0.858 (inactive); in assay [3] (setting [8]), 1.6. For the same molecule, the cell count came out at 11400 in assay [3] (setting [9]) and 13300 in assay [3] (setting [10]).
In the case of `OC[C@H]1OC([S-])[C@H](O)[C@@H](O)[C@@H]1O.[Au+]` (some centres undefined), in assay [1], the parasite load remaining is 51.4% (inactive). Besides, in assay [1], the viability worked out at 97.6%. The red/green cell ratio (normalised) in assay [2] was 0.82 (inactive). Moreover, the results for the normalised cell number in assay [2] (setting [5]) and in assay [2] (setting [6]) were 1.15 and 0.95, respectively. Moreover, the fold change is 0.865 (inactive) in assay [3] (setting [7]) and 2.52 in assay [3] (setting [8]). Moreover, the cell count stood at 9290 in assay [3] (setting [9]) and 10700 in assay [3] (setting [10]).
`N[C@H](Cc1cc(I)c(Oc2ccc(O)c(I)c2)c(I)c1)C(=O)O`: in assay [1], the parasite load remaining was 45.9% (inactive). For the same molecule, in assay [1], the viability came to 99.9%. Moreover, in assay [2], the red/green cell ratio (normalised) is 0.97 (inactive). The figures for the normalised cell number in assay [2] (setting [5]) and in assay [2] (setting [6]) were 1.02 and 0.99, respectively. The fold change is 0.92 (inactive) in assay [3] (setting [7]) and 1.64 in assay [3] (setting [8]). In addition, the cell count is 11400 in assay [3] (setting [9]) and 12400 in assay [3] (setting [10]).
Turning to `CCCCC(=O)O[C@]1(C(=O)CO)CCC2C3CCC4=CC(=O)CC[C@]4(C)C3[C@@H](O)C[C@@]21C` (some centres undefined), the parasite load remaining in assay [1] is 79% (inactive). The viability in assay [1] stood at 98.3%. In addition, the red/green cell ratio (normalised) in assay [2] was 1.41 (inactive). Besides, the normalised cell number in assay [2] (setting [5]) is 0.69; in assay [2] (setting [6]), 0.97. Also, the fold change was 0.833 (inactive) in assay [3] (setting [7]) and 3.05 in assay [3] (setting [8]). In addition, the cell count in assay [3] (setting [9]) came out at 7620; in assay [3] (setting [10]), 9140.
In the case of `NCC1CCCCC1CC(=O)O` (centres undefined), the parasite load remaining in assay [1] was 148% (inactive) and 51.6% (inactive). Moreover, the viability in assay [1] is 89.1% and 119%. In assay [2], the red/green cell ratio (normalised) was 0.8 (inactive). The values for the normalised cell number in assay [2] (setting [5]) and in assay [2] (setting [6]) were 1.27 and 1.02, respectively. The fold change is 0.945 (inactive) in assay [3] (setting [7]) and 5.86 in assay [3] (setting [8]). Moreover, the cell count in assay [3] (setting [9]) is 12000; in assay [3] (setting [10]), 12700.
